Compound activity as filed in PubChem BioAssay.
PMK inhibit – blocks S. pneumoniae phosphomevalonate kinase; purified PMK, PK/LDH-coupled NADH absorbance 340 nm; inhibition, % at 10 µM; 65,000 compounds, 0.49% hits; AID 539;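 active = top-ranked compounds by inhibition in the single 10 µM screen, taking a fixed number of the strongest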
Spn MK inh – S. pneumoniae mevalonate kinase inhibition. 65,000 compounds, 0.48% hits. inhibition, % at 10 µM. AID 555. purified MK, PK/LDH-coupled NADH absorbance 340 nm;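 active = ranked among the strongest by inhibition in the single 10 µM screen, a fixed top-ranked set picked for dose follow-up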
Autofluor 339 – intrinsic fluorescence of library compounds, ex339/em460 – biochemical, MLSMR library, data from DPM-DC assay, artefact control, profiling panel; compound autofluorescence, ex339/em460 nm, NADH buffer; hits give high values; 1 = no-compound wells, NADH background; fluorescence fold increase at 10 µM; 65,000 compounds, 5.5% hits; AID 709;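 active = at 10 µM, mean starting fluorescence two-fold or more over control wells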;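 note: signal is the first read of a kinetic run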
DPM-DC inhibit – S. pneumoniae DPM-DC inhibition; AID 556; 65,000 compounds, 0.49% hits; purified DPM-DC, PK/LDH coupled NADH fluorescence; calls only at 10 µM;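 active = the 320 compounds with the highest percent inhibition in the single-dose primary screen, excluding strongly autofluorescent ones, cut at about 32% in these data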;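 note: kinetic rate of NADH fluorescence loss reporting ADP formed by the decarboxylase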
NADH enzymes – inhibition of NAD/NADH coupling enzymes, library profiling | coupled PK/LDH NADH assays, four targets | IC50, µM (titrated, usually from 10 µM) | 65,000 compounds, 0.02% hits | AID 774;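 active = single-dose screening hits from any of four coupled enzyme assays that gave an IC50 when retested across doses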;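 note: the DPM-DC format reads NADH fluorescence rather than 340 nm absorbance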
Abs 340nm – compound absorbs light at 340 nm | compound absorbance at 340 nm, fold over control | fold change at 10 µM | 65,000 tested, under 10 active;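 active = at 10 µM dose, initial 340 nm absorbance at least 2 fold that of control wells; inactive = change under 2 fold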;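 note: initial absorbance extrapolated from kinetic A340 decline of NADH oxidation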
Hits are given with their value; i = inactive; nt = not tested or not shown; + = active, no number. Compounds with a hit are over-represented: about 6.3% of the library has one in this group of screens.

SMILES	PMK inhibit	Spn MK inh	Autofluor 339	DPM-DC inhibit	NADH enzymes	Abs 340nm
Cc1ccc(S(=O)(=O)c2cccc(S(=O)(=O)N3CCCC3)c2)cc1S(=O)(=O)N1CCCC1	i	i	i	i	i	i
COc1ccc(-c2[nH]nc3oc(=O)cc(C)c23)cc1	i	i	2.2	nt	i	i
CCOc1ccc2[nH]c(=O)c(CN(Cc3ccc(F)cc3)C(=O)N3CCCC3)cc2c1	i	i	2.8	i	i	i
CCOCCCn1c(=NC(C)=O)c(C(=O)OCC)cc2c(=O)n3ccccc3nc21	i	i	2.9	nt	i	i
CNC(=O)C1C2C=CC3(O2)C1C(=O)N(C1CC1)C3C(=O)NCc1ccc(OC)cc1 (stereo not given)	i	i	i	i	i	i
OC1(c2cccc(C(F)(F)F)c2)CCN(c2ncnc3c2[nH]c2ccc(F)cc23)CC1	i	i	2.5	i	i	i
Cc1ccc(NC2=NC(c3ccc(C)cc3)n3c(nc(C)cc3=O)N2)cc1 (stereo not given)	i	i	i	i	i	i
COc1ccc(-c2cc(-c3ccccc3)nc(N3CCCC3)n2)cc1OC	i	i	2.22	nt	i	i
O=c1c(-c2ccccc2)coc2c(CN3CCCC3)c(O)ccc12	i	i	3.9	nt	i	i
Cc1cc(-c2ccco2)c(C#N)c2nc3ccccc3n12	i	i	2.22	nt	i	i
CN(C)c1oc(-c2ccccc2Cl)nc1S(=O)(=O)c1ccccc1	i	i	i	i	i	i
COc1ccc(-c2nc(N3CCCC3)nc3nn4c(C)cc(C)nc4c23)cc1	i	i	2.18	i	i	i
COc1ccccc1N=c1oc2cc(O)ccc2cc1C(=O)NCC1CCCO1 (stereo not given)	i	i	2.9	i	i	i
Cc1cc(N2CCCC2)nc(-c2ccccc2O)n1	i	i	2.64	i	i	i
COc1ccccc1S(=O)(=O)n1cc(Cc2ccccc2)c(N)n1	i	i	i	i	i	i
COc1ccc(-c2c(C(F)(F)F)oc3c(CN4CCN(C)CC4)c(O)ccc3c2=O)cc1	i	i	i	i	i	i
O=C1c2ccccc2NC(c2ccncc2)N1c1ccccn1 (stereo not given)	i	i	2.1	nt	i	i
COc1ccc(CCNc2oc(-c3ccc(OC)c(OC)c3)nc2C#N)cc1	i	i	3.9	nt	i	i
CC(C)C(=O)N1CCc2cc(-c3csc(N)n3)ccc21	i	i	i	i	i	i
Cc1c(F)cccc1NS(=O)(=O)c1ccccc1C#N	i	i	i	i	i	i
Cc1cc2ccccc2n1CCNC(=O)c1cccs1	i	i	i	i	i	i
O=C(CSc1ccc2nnc(-c3cccc(F)c3)n2n1)NCC1CCCO1 (stereo not given)	i	i	2.1	i	i	i
CCC(CCC(=O)Nc1cccc(C(=O)O)c1)C(=O)O (stereo not given)	i	i	i	i	i	i
N=c1c(C(=O)NCc2ccco2)cc2c(=O)n3ccccc3nc2n1Cc1ccccc1	i	i	2.4	i	i	i
O=C(Nc1sc2c(c1C(=O)NCc1ccco1)CCCC2)c1ccc2c(c1)OCO2	i	i	2.9	nt	i	i
SMILES	PMK inhibit	Spn MK inh	Autofluor 339	DPM-DC inhibit	NADH enzymes	Abs 340nm
CCN1C(=O)C(O)(CC(=O)c2ccc3c(c2)OCCO3)c2ccccc21 (stereo not given)	i	i	i	i	i	i
CC(=O)Nc1nc(C)nc(C)c1C(C)=O	i	nt	i	i	i	i
Cc1cc(N2CCOCC2)c2c(N)c(Br)cc(C)c2n1	i	i	i	+	i	i
CCOC(=O)Cc1csc(NC(=O)CSc2nnc(-c3ccc(OC)cc3)n2C)n1	i	i	i	i	i	i
CCOC(=O)c1c(C)oc2c(CN3CCN(C)CC3)c(Br)c(OC)c(O)c12	i	i	i	i	i	i
C=CCOc1ccccc1C1C2=C(CC(C)(C)CC2=O)Nc2c1c(=O)n(C)c(=O)n2C (stereo not given)	i	i	3.57	nt	i	i
COc1ccc(-c2nn3c(-c4ccccn4)nnc3s2)cc1OC	i	i	i	+	i	i
CCOc1ccc(Cn2c(O)cc(=O)[nH]c2=O)cc1	i	i	i	i	i	i
COC(=O)c1c(NC(=O)c2nn(C)cc2Cl)sc2c1CCCC2	i	i	2.4	nt	i	i
COCCN1C=C(C(=O)OC)C(c2cc(Br)c(OC)c(OC)c2)C(C(=O)OC)=C1	i	i	2.3	nt	i	i
CCOC(=O)c1cc2c(=O)n3ccccc3nc2n(CCOC)c1=NC(=O)c1ccncc1	i	i	2.2	nt	i	i
CCCc1cc(=O)oc2cc(C)cc(OCC(=O)O)c12	i	i	3.9	nt	i	i
COC(=O)c1ccc(C(=O)OC)c(NC(=O)CCc2ccc(C)o2)c1	i	i	i	i	i	i
c1ccc2sc(SCc3ccc(-c4nnco4)cc3)nc2c1	30	i	i	i	i	i
COc1ccccc1OCc1nc(C#N)c(N2CCC(C(N)=O)CC2)o1	i	i	i	i	i	i
Cc1cc2c3nonc3ccc2n1-c1ccccc1	i	i	2.25	nt	i	i
CCOC(=O)c1c(NC(=O)c2nn(CC)cc2Br)c(C#N)cn1-c1ccccc1	i	i	i	i	i	i
Cc1nc2ccc(C(=O)O)cc2c2c1CC(C)S2 (stereo not given)	i	i	3.04	nt	i	i
Cc1ccc(S(=O)(=O)c2cc3c(=O)n4ccccc4nc3n(Cc3ccco3)c2=N)cc1C	i	i	3.5	nt	i	i
CN1CC=C2C(C#N)=C(N)C(C#N)(C#N)C(CCc3ccccc3)C2C1 (stereo not given)	i	i	2.01	i	i	i
Cc1ccc(S(=O)(=O)c2cc3c(=O)n4cccc(C)c4nc3n(Cc3ccco3)c2=N)cc1C	i	i	2.3	i	i	i
O=C(CCn1ccc2ccccc21)Nc1ccc(N2CCOCC2)cc1	i	i	i	i	i	i
CC(C)c1nc(N2CCN(C(=O)c3ccccc3)CC2)c(C#N)c2c1COC(C)(C)C2	i	i	2.1	nt	i	i
CN(CC(=O)N1CCCCCC1)S(=O)(=O)c1ccc(Br)s1	i	i	i	i	i	i
Cc1cc(C)cc(Nc2ccc(C(=O)O)cc2N)c1	i	i	2.87	i	i	i
SMILES	PMK inhibit	Spn MK inh	Autofluor 339	DPM-DC inhibit	NADH enzymes	Abs 340nm
Cc1ccc(-c2nc3c(=O)n(C)c4ccccc4c3o2)cc1	i	i	4.7	nt	i	i
CCOC(=O)c1c(NC(=O)c2cc(C3CC3)on2)sc2c1CCCC2	27	i	2.1	nt	i	i
Cc1cc(C)c2c(n1)nn1c(NCCOCCO)cc(C)nc21	i	i	3.9	nt	i	i
O=C(CCCc1nc(-c2ccccc2)no1)N1CCOCC1	i	i	i	i	i	i
N#Cc1ccc(-c2cccnc2)nc1SCC(=O)Nc1sc2c(c1C#N)CCC2	i	62.0	i	i	i	i
COc1ccc(C(=O)N2CCN=C2SCc2cccnc2)cc1OC	i	i	i	i	i	i
O=C(CCC1CCCC1)N1CCN(C(=O)c2ccco2)CC1	i	i	i	i	i	i
Cc1ccc(-c2c3c(=O)n(C)c(=O)n(C)c3cn2Cc2ccccn2)cc1	i	i	i	i	i	i
NC(=O)c1ccsc1NC(=O)c1nc(-c2ccccc2)n(-c2ccccc2)n1	i	i	i	+	i	i
CCC(O)CNc1nc(SC)nc2sc3c(c12)CCN(C)C3 (stereo not given)	i	i	2.22	nt	i	i
COCc1cc(C)c2c(N)c(C#N)sc2n1	i	i	2.4	nt	i	i
CCOC(=O)c1c(NC(=O)Cc2cccs2)sc2c1CCCC2	i	i	i	i	i	i
c1ccc(-n2nc3c(ccc4cnnc43)[nH]2)cc1	i	i	3.98	nt	i	i
